Measurements: PubChem BioAssay AID588358 (NMMLSC, 2011)
Hit rate of the full screen: of about 310,000 compounds, about 1,500 (0.48%) were called active. Many of the other results were omitted from the sample, so actives are more common in it than they were. A number with no mark means an inactive call.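 How the source made its calls: active means binding more than 3 SD below its plate's average and above zero; inconclusive means below that plate limit but binding exactly zero; inactive means the rest.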

target: Desmoglein-3 (Homo sapiens) (UniProt P32926); assay: inhibitors of pemphigus antibody binding to DSG3, primary screen, biochemical, bead-based, flow cytometry, scFv-GFP (AID 588358); conditions: DSG3-coupled beads, scFv-anti-DSG3-GFP binding, at 10 µM, stronger effect = lower value
Sequence (P32926 whole entry, looked up): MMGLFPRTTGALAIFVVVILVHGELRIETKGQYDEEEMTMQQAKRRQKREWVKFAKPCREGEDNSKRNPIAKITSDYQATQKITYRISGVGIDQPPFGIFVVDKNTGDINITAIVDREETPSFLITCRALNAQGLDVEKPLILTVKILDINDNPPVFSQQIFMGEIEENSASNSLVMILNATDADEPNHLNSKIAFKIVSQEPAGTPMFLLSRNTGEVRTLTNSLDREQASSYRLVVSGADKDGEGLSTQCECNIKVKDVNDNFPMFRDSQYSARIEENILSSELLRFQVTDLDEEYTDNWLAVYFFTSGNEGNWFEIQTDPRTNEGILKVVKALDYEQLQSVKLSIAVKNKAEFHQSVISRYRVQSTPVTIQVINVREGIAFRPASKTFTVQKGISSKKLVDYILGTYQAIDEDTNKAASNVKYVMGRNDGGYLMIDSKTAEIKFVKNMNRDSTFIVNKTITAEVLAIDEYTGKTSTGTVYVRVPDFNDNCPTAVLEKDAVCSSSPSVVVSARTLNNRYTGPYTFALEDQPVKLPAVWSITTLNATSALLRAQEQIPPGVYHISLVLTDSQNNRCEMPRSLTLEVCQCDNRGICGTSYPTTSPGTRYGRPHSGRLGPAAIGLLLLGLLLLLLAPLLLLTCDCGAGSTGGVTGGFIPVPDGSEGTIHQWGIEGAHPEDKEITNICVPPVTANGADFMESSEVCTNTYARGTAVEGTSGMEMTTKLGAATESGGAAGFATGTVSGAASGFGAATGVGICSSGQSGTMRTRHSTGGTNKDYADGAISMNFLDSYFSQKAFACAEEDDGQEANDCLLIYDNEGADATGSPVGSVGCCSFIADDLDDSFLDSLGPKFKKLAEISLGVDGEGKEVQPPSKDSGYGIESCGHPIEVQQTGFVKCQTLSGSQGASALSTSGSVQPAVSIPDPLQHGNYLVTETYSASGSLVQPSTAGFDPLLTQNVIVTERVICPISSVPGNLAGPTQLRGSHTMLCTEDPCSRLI

| Compound | binding (percent of control) |
| --- | --- |
| Cc1ccc(NS(=O)(=O)c2ccc(-c3ccc(=O)[nH]n3)o2)c(C)c1 | 102% |
| COCCn1cnc2c1c(=O)n(Cc1ccc(Br)cc1)c(=O)n2Cc1ccccc1 | 125% |
| COc1cccc(NC(=O)CN(C)C(=O)c2ccccc2CCc2ccccc2)c1 | 108% |
| Cc1cc(Cl)ccc1C(=O)C1CCCN(C(=O)c2ccc3c(c2)OCO3)C1 (stereo unspecified) | 103% |
| C[C@@H]1CN([C@@H](C)CO)C(=O)CCCn2nncc2CO[C@H]1CN(C)Cc1ccc(C(F)(F)F)cc1 | 103% |
| CCOC(=O)c1cnn2c(SC)ncnc12 | 105% |
| Cc1ccc(-c2nc3ccc(Cl)cn3c2Cc2ccccc2)cc1 | 111% |
| Cc1cnc(NC(=O)CSc2nnc(C)s2)s1 | 101% |
| O=C(O)C(=Cc1ccc([N+](=O)[O-])cc1)CCc1ccccc1 | 103% |
| Cc1cccc(NC(=O)Nc2ccc3c(c2)OCO3)n1 | 134% |
| Cc1cnc(C(=O)Oc2cccc(Cl)c2Cl)cn1 | -19.6% (active) |
| O=C(Nc1nnc(S(=O)(=O)N2CCCCCC2)s1)c1cccc(Br)c1 | 102% |
| CCc1c(N=O)c(-c2ccccc2)n(O)[n+]1[O-] | 95.9% |
| O=C1CCC(C(=O)N2CCCCO2)CN1Cc1cccc(C(F)(F)F)c1 (stereo unspecified) | 90.7% (active) |
| COCOCCn1cc(CN2CCS(=O)(=O)N(Cc3ccc(-c4ccc(OC)cc4)cc3)C(CC(C)C)C2=O)nn1 (stereo unspecified) | 103% |
| O=S(=O)(NCc1ccccc1)c1ccc(S(=O)(=O)N2CCCC2)cc1 | 7.03% (active) |
| COC(=O)c1ccc(/C=N/NC(=O)C(=O)N2CCCCCC2)cc1 | 102% |
| Cc1ccc(-c2nc(C#N)c(NCCCn3ccnc3)o2)cc1 | 66.2% (active) |
| O=C(CN1C(=O)c2ccc([N+](=O)[O-])cc2C1=O)Nc1nnc(C2CC2)s1 | 66.2% (active) |
| O=C(c1cc(-c2ccccc2O)on1)N1CCCC1 | 105% |
| O=C(CCN1CCCCC1)Nc1ccc(F)c(F)c1 | 94.7% |
| O=c1c2[nH]c3ccc(Cl)cc3c2ncn1Cc1ccccn1 | 51% (active) |
| Cc1nc(-c2ccc(Cl)cc2)sc1C(=O)CBr | 63.4% (active) |
| CCN(CC(=O)Nc1ccc(NC(C)=O)cc1)C(=O)C1CC(=O)N(c2ccc3c(c2)OCCO3)C1 (stereo unspecified) | 102% |
| Cc1ccc(NC(=O)CN2CCc3ccccc3C2)cc1 | 95.1% |
| O=C(Nc1cccc(-n2cnnn2)c1)c1cccnc1 | 104% |
